Tgondii IFNg: T. gondii growth inhibition with IFN-gamma, primary screen, cell-based; Toxoplasma gondii growth in IFN-gamma-treated host cells; hits give low values; activity change, negative = inhibition, % (no concentration beside the values); 69,000 tested, 3.8% active; AID 1259416, 2018; in the data active means activity change below about -70%, passing the limit was not always enough;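 further: host cells are HeLa cells infected with Toxoplasma gondii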
Large screens that a line does not name were inactive; ! = repeats disagree. The sample as a whole holds a higher share of hits than the screen did.

CC(C)N1C[C@H]2CN(C(=O)c3cnc[nH]3)C[C@H]2C1=O	none
CSc1sc(NC(=O)Nc2ccc(Cl)cc2)cc1S(=O)(=O)C(C)C	Tgondii IFNg -84.0
COCC(=O)NC1CC2(CCN(CC#N)CC2)Oc2ccccc21 (stereo not given)	none
O=C(NCCc1nc2ccccc2o1)c1cccc(Cn2cccn2)c1	none
COc1ccc(-c2nc(CN(c3ccc(C)cc3)S(=O)(=O)c3cccs3)c(C)o2)cc1	none
Cc1nn(C)c(C)c1CN(CC1CCCC1)C1CC1	none
O=C(CN1C(=O)CCc2cc(S(=O)(=O)N3CCCCC3)ccc21)Nc1ccccc1	none
Cc1nc(-c2cccc(F)c2)sc1CCNC(=O)c1ccc(Cl)cc1	none
CN(Cc1ccccc1)C1CCN(C(=O)c2cccs2)C(C(=O)O)C1 (stereo not given)	none
COc1cc(NC(=O)Nc2ccc(Cl)cc2)c(-n2c(C)ccc2C)cc1OC	none
COc1ccccc1C1(O)CCCN(C(=O)c2csc(C(C)=O)c2)C1 (stereo not given)	none
CC(C)C(NC(=O)CCc1ccncc1)c1ccc2c(c1)OCCCO2 (stereo not given)	none
Cc1oncc1C(=O)N1CC[C@H]2C[C@H](c3ccncn3)O[C@H]2C1	none
CC(=O)N1CCC2(CC1)OC(=O)C(C)=C2C(=O)NCCN(CC(C)C)CC(C)C	none
Cc1ccc(-c2nc(CN3CCN(C(=O)NC(C)C)CC3)c(C)o2)cc1	none
Cc1oc(-c2ccc(NC(=O)c3cccc(C(F)(F)F)c3)cc2)nc1Cn1cccn1	none
COCCN1CCc2ncc(CNC(=O)c3cnn(C)c3)n2CC1	none
COc1cc(C)c(C)cc1S(=O)(=O)NCCc1nc(C)ncc1C(=O)N1CCOCC1	none
c1ccc(Cn2c3ccccc3c3ccccc32)cc1	none
O=C(NCc1cccc(F)c1)N1CCC2(CC(=O)N(c3ccccc3)C2)C1 (stereo not given)	none
Cc1n[nH]c(C)c1CCCNC(=O)c1cc(=O)[nH]c2ccccc12	none
CNC(=O)c1ccc(-c2nc(CN3CCN(S(=O)(=O)c4c(C)cc(C)cc4C)CC3)c(C)o2)cc1	Tgondii IFNg -96
Cc1nc(CCn2ncc3ccccc32)cc(NCCCN(C)c2ccccc2)n1	none
CCc1nnc(NC(=O)CSc2nc3cccnc3n2Cc2ccccc2)s1	Tgondii IFNg -83
O=C1C[C@H]2CC[C@@H](CN1)N2C(=O)C1CCN(Cc2ccco2)CC1	none
O=c1c2ccccc2n(Cc2ccc(F)cc2)c2ccccc12	Tgondii IFNg -81
COc1ccc(CN(Cc2cnc(-c3ccc(OC)cc3)nc2)CC2CCCO2)cc1 (stereo not given)	none
Cc1cccc(CNc2nc(-c3nnc(-c4ccccc4)o3)nc3ccccc23)c1	Tgondii IFNg -85
CS(=O)(=O)N1CCc2c(cnc(-c3cccnc3)c2C(=O)O)C1	none
Cc1noc(CN(C)C(=O)c2c(-n3cccc3)sc(C)c2C)n1	none
Cc1ccc(NC(=O)CSc2nnc(-c3ccncc3)n2-c2ccccc2)cc1	none
COC1COC2(CCN(C(=O)C3CC(F)(F)C3)CC2)C1 (stereo not given)	none
CC(C)S(=O)(=O)c1cscc1NC(=O)Nc1ccccc1	none
CC(C)CN(C[C@@H](O)[C@H](Cc1ccccc1)NC(=O)O[C@H]1CO[C@H]2OCC[C@H]21)S(=O)(=O)c1ccc(N)cc1	Tgondii IFNg -72
CCC(C)Nc1nc(-c2nnc(-c3cccc(C)c3)o2)nc2ccccc12 (stereo not given)	none
Cc1nnc(NC(=O)CSc2ccccn2)s1	none
Cc1c2oc3c(C)ccc(C(=O)OC(C)C4NC(=O)C(C(C)C)N(C)C(=O)CN(C)C(=O)C5CCCN5C(=O)C(C(C)C)NC4=O)c3nc-2c(C(=O)OC(C)C2NC(=O)C(C(C)C)N(C)C(=O)CN(C)C(=O)C3CCCN3C(=O)C(C(C)C)NC2=O)c(N)c1=O (stereo not given)	Tgondii IFNg -83
CCN1C(=O)CCc2cc(NS(=O)(=O)c3c(C)cccc3Cl)ccc21	none
Cc1cccc(-c2nnc(-c3nc(NCc4cccnc4)c4ccccc4n3)o2)c1	none
Cc1cc(NC(=O)c2nc(-c3cccc(F)c3)n3c2CCCCC3)no1	none
COc1cccc(C(=O)Nc2ccc(-c3nc(Cn4cccn4)c(C)o3)cc2)c1	Tgondii IFNg -99
CC(C)c1c(O)ccc2c1CCC1C(C)(C)CCC[C@]21C (stereo not given in full)	none
Cc1ccc2nc(Cc3ccc(NC(=O)c4cnc5c(C)cccn5c4=O)cc3)[nH]c2c1	none
C[C@@H]1CN([C@@H](C)CO)C(=O)c2ccccc2-c2ccccc2CO[C@@H]1CN(C)C(=O)Nc1ccc(-c2ccccc2)cc1	none
COc1cc2nccc(Oc3ccc(NC(=O)C4(C(=O)Nc5ccc(F)cc5)CC4)cc3)c2cc1OC	Tgondii IFNg -91
Cc1ccc(C2(O)CCN(CC(=O)N3C[C@@H](C)O[C@@H](C)C3)CC2)nc1	none
CN(C)CCCN1c2ccccc2Sc2ccc(Cl)cc21	Tgondii IFNg -81!
COc1ccccc1C(NC(=O)CCC1(C)NC(=O)NC1=O)c1ccccc1 (stereo not given)	none
Cc1ccc2c(c1C)-n1cccc1C1(CCN(C(=O)c3cccc(Cl)c3)CC1)N2	none
CC(=O)Nc1ccc(NC(=O)c2nc(-c3ccc(C)cc3)n3c2CCCCC3)cn1	Tgondii IFNg -99
COc1ccccc1/C=C/CN1CCN(C)C(C(=O)O)C1 (stereo not given)	none
Cc1oc(C2CCN(C(=O)Nc3cccc(Cl)c3F)CC2)nc1C(=O)N(C)C	none
O=C(Nc1ccc(OC(F)(F)F)cc1)OCc1ccc(C#Cc2ccccc2)s1	Tgondii IFNg -83
Cc1onc(-c2c(F)cccc2Cl)c1C(=O)ON=C1C2CC3CC(C2)CC1C3	Tgondii IFNg -85
C[C@]12CCC3c4ccc(OC(=O)c5ccccc5)cc4CCC3C1CC[C@@H]2O (stereo not given in full)	Tgondii IFNg -87
Cc1oc(-c2ccc(C(=O)NCCC3=CCCCC3)cc2)nc1CN1CCN(c2ccccc2)CC1	none
Cc1ccc2c(c1)c(=O)c(C(=O)N(C)Cc1nc3ccc(F)cc3[nH]1)cn2C	none
Cc1oc(-c2ccc(NC(=O)c3ccc(Br)cc3)cc2)nc1Cn1cccn1	none
COc1cccc(-c2noc(-c3c(O)c4ccccc4n(C)c3=O)n2)c1	none
CNC(=O)[C@H]1C[C@@H]2OCC[C@@H]2N(CCOc2ccc(Cl)cc2)C1	none
CN1c2ccc(-c3ccccc3)cc2[C@@H]2[C@@H](CCN2C(=O)CC2CC2)[C@@H]1CO	none
CCN1C(=O)CCc2cc(NS(=O)(=O)c3ccc(C#N)cc3)ccc21	Tgondii IFNg -102
COc1ccc(-c2nc(Cc3noc(-c4ccccc4)n3)c(C)o2)cc1	none
C[C@@H]1CN([C@H](C)CO)C(=O)CCCn2nncc2CO[C@H]1CN(C)CC1CCCCC1	Tgondii IFNg -99
CCN(CC)C(=O)[C@@H]1C[C@H](N)CN1C(=O)C(=O)N1CCc2ccccc21	none
COc1cccc(-c2nc(Cc3nc(-c4ccccc4OC)oc3C)no2)c1	none
O=c1c(O)c(-c2ccc(O)c(O)c2)oc2cc(O)cc(O)c12	Tgondii IFNg -78!
CCN(Cc1ccccc1)C(=O)c1cc2cccnc2n(Cc2ccccc2F)c1=O	none
CO[C@@H]1CC[C@@H]2[C@H]1OCCN2C(=O)N(C)C	none

Bioassay records deposited in PubChem BioAssay by Broad Institute.
